Source: PubChem BioAssay (National Center for Advancing Translational Sciences (NCATS))
Rows were chosen to be rich in hits. Some 8.3% of all compounds tested hit in one or more screens of this group.
FBPA Giardia inh: blocks Giardia fructose-bisphosphate aldolase activity | A8B2U2 | purified Giardia FBPA | Potency, µM (series often up to 59.6 µM), inactives show at the top dose activity, negative = inhibition, hits mostly inhibitors | 290,000 tested, 0.71% active | AID 2451; further: potency means the concentration at half of the fitted maximal effect; nearly all actives have a fitted effect of over 55% in size
Target sequence (A8B2U2 whole entry, looked up): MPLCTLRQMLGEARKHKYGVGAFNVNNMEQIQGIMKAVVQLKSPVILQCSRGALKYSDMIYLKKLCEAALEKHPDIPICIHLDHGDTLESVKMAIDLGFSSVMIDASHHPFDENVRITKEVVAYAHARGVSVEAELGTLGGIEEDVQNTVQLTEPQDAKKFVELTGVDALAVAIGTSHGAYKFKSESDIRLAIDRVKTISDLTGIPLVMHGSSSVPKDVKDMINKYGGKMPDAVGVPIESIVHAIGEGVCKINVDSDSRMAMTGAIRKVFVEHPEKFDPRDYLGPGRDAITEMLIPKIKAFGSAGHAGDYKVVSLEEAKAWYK
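40 nM FBPA preincubated 10 min at RT with compound (up to 57.5 uM final), then substrate plus GAPDH/TPI/NAD/arsenate coupling and diaphorase/resazurin added. Fluorescence read after 20 min at RT, 525/598 nm.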
HCMV inh: human cytomegalovirus inhibition; AID 1259415; 410,000 tested, 4.5% active; activity change, negative = inhibition, % at 57.5 µM; HFF cells, HCMV-luciferase reporter, 72 h; active compounds read low; in the data active means activity change below about -60%; inconclusive means no clear call, values can overlap the other calls; inactive means above about -39%
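Inhibition of viral replication was scored as loss of reporter luminescence in HFFs infected with HCMV-luciferase (MOI 1 PFU/cell) for 72 h; compounds tested at 2 doses, normalized to buffer and Salinomycin controls.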
HCV inh: blocks hepatitis C virus | Huh7.5.1 HCVcc-Cre infection, luciferase reporter, 44 h | Potency, µM (titrated, usually from 41.8 µM), without a hit: top-dose activity change, negative = inhibition, usual class: inhibitors | 340,000 tested, 3.4% active | AID 651820; further: potency means the concentration at half of the fitted maximal effect
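Cells (1,000/well) were plated 4 h before compound, then infected with HCVcc-Cre virus (~0.5 moi). After 44 h further culture, infection was read as luciferase luminescence following a 15 min substrate incubation at room temperature.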
MARV entry inh: Marburg virus entry inhibition | 300,000 tested, 1.8% active | Potency, µM (series often up to 37.8 µM), without a hit: at the highest dose activity change, negative = inhibition, hits mostly inhibitors | Marburg virus pseudotyped entry inhibition, cell reporter; calls by dose curve; tested in HEK293 cells; further: potency means the concentration at half of the fitted maximal effect
FMDV antiviral: antivirals against foot and mouth disease virus | FMDV antiviral cell-based qHTS | Potency, µM (doses to about 57.9 µM), for the others: at the top dose activity change, negative = inhibition, most hits filed as inhibitors | 410,000 tested, 1.2% active; calls by dose curve; tested in HEK293T cells; further: read-out not given here; potency means the concentration at half of the fitted maximal effect; nearly all actives have a fitted effect of over 45% in size
Lassa entry inh: inhibitors of Lassa virus binding or cell entry. Lassa virus pseudotype entry inhibition, cell reporter. Potency, µM (highest dose often 37.9 µM), for the others: at the highest dose activity change, negative = inhibition, hits mostly inhibitors. 300,000 tested, 1.2% active. AID 540256; calls by dose curve; tested in HEK293 cells; further: potency means the concentration at half of the fitted maximal effect; nearly all actives have a fitted effect of over 50% in size
An asterisk follows results filed as active; ? = inconclusive; nt = no result given; [ ] = dose if it differs, or a comment. Unless noted, the call rests on the fitted dose curve; in most records, active means well fitted curve in the direction sought with a large enough effect; inconclusive means small, poorly fitted or top-dose-only effect, or another doubt; inactive means no such curve, though single readings can be large; an effect the other way counts as inactive or inconclusive. On the % scale 0 is the no-effect control and ±100 the full control effect.

SMILES	FBPA Giardia inh	HCMV inh	HCV inh	MARV entry inh	FMDV antiviral	Lassa entry inh
CC(C)C(c1nnnn1Cc1ccc(F)cc1)N1CCN(C2CCCC2)CC1 (centres undefined)	-3%	-10	-21%	3%[46.1 µM]	8%	?
NC(=S)N/N=C\c1c(OCc2ccccc2Cl)ccc2ccccc12	-8%	-97*	7.9µM*	?	?	?
Cc1ccc(-c2[nH]nc(N)c2N=Nc2cccc(Cl)c2C)cc1	0%	-28	?	20µM*	?	?
Cc1ccccc1-c1noc(-c2nnn(-c3ccccc3C)c2N)n1	nt	6	nt	nt	19%	?
Cc1cc(NCc2ccccn2)nc2ccccc12	-1%	-6	-10%	-2%	nt	17%
Fc1ccc(-c2ncn(C3CCNCC3)c2-c2ccnc(Oc3ccc(F)c(F)c3)n2)cc1	nt	nt	nt	nt	nt	22µM*
COc1cc(/C=N/Nc2cccc3cccnc23)cc(OC)c1O	-27%	7	22µM*	nt	-10%	nt
CCCCC/C=C\C=C\[C@H](O)CCCCCCCC(=O)O	nt	nt	nt	nt	-7%[0.463 µM]	nt
CCCCn1c(CN2CCN(c3cccc(Cl)c3)CC2)nc2c1c(=O)n(C)c(=O)n2C	-9%	-89*	?	?	-21%	-1%
Cc1ccc(NC(=O)C2CCN(S(=O)(=O)c3ccc4c(c3)NC(=O)CO4)CC2)cc1	nt	?	?	-5%[46.1 µM]	?	-20%[46.1 µM]
CCn1c2ccccc2c2cc(/C=N/NC(=O)c3cc(O)cc(O)c3)ccc21	-24%	-16	?	?	?	?
COC(=O)c1cc(S(=O)(=O)N2CCC(c3cc(OC)ccc3OC)C2)c[nH]1 (centres undefined)	3%	?	6.3µM*	nt	-30%	nt
CCC(=O)N1CCc2cc(OC)c(OC)cc2C1COc1ccc(OC)cc1 (centres undefined)	-4%	152	1%	?	-11%	-30%
Cc1cc(C)c2cc(CN(CC3CCCO3)C(=S)NCc3ccco3)c(=O)[nH]c2c1 (centres undefined)	-1%	?	?	-10%[46.1 µM]	20%	-17%
Cc1ccc(OCCn2cc(C(=O)c3ccco3)c3ccccc32)cc1C	nt	-4	nt	-16%[46.1 µM]	-21%	?
O=S(=O)(Nc1cc(O)cc2cccnc12)c1ccc(Br)s1	3.2µM*	nt	nt	nt	nt	nt
COc1ccc(C)cc1NC(=O)COC(=O)c1c(C)nn(-c2ccccc2)c1C	nt	-32	13µM*	nt	?	nt
COc1ccc([N+](=O)[O-])c(S(=O)(=O)c2ccccc2)n1	-12%	-97*	?	?	32µM*	7.1µM*
Oc1ccccc1CNCCCNCc1ccccc1O	3%	44	2.8µM*	?	-17%	?
O=C(NNc1ccccn1)C(c1ccccc1)c1ccccc1	1%	-17	12%	?	-9%	-17%
Cc1ccc(S(=O)(=O)N(C)c2cccc3cccnc23)cc1	-1%	nt	nt	nt	nt	nt
CCCCn1c(SCC(N)=O)nc2ccc(N3CCOCC3)cc2c1=O	?	?	-9%	5%	1%	-5%
COC(=O)[C@]1(C#N)[C@@H](c2ccccc2)C(=O)N(Cc2ccc(Cl)cc2)[C@@H]1c1ccc(OC)cc1	nt	-30	nt	nt	nt	nt
CN1C(=O)CSc2ccc(NC(=O)N3CCN(c4ccccc4)CC3)cc21	-4%	56	-21%	-11%[46.1 µM]	0%	1%
CCC[C@@H]1Cc2c(sc3nc(SC)nc(N)c23)CO1	nt	nt	nt	0%[46.1 µM]	nt	nt
SMILES	FBPA Giardia inh	HCMV inh	HCV inh	MARV entry inh	FMDV antiviral	Lassa entry inh
COC(=O)c1c(-c2cc(OC)c(OC)c(OC)c2)c2ccc(OCc3ccccn3)cc2c(=O)n1-c1ccc(N)cc1	0%	nt	nt	?	nt	nt
CNC(=S)Nc1ccc(-c2nc3ccc(C)cc3s2)cc1	-5%	88	-25%	?	-29%	?
COc1ccc(CNc2ncnc3c2[nH]c2ccccc23)cc1	-3%	-72*	5µM*	?	?	?
Cc1ccccc1C(=O)NC1CCN(CC(=O)Nc2ccccc2)CC1	3%	-90*	2%	nt	-10%	nt
O=C(Cc1cccs1)Nc1cccc(C(=O)Nc2ccc(C(=O)O)cc2)c1	-3%	8	-14%	23%[46.1 µM]	?	6%
Cc1ccc(/C=C/c2ccc(N(C)C)cc2)[n+](C)c1	10%	-98*	3.2µM*	nt	-17%	nt
COc1cccc(Nc2ncc3nc(CCc4ccccc4)c(=O)n(C)c3n2)c1	3%	nt	nt	nt	-3%	nt
Cc1ccc(-n2cc(CNCCCn3cccn3)c(-c3cccc(C)c3)n2)cc1	4%	-38	-2%	?	-29%	?
O=C(N/N=C/c1ccc([N+](=O)[O-])o1)c1cc(-c2cccc(Br)c2)nc2ccccc12	-11%	-70*	10µM*	?	-19%	?
O=C(CS(=O)(=O)c1cccc2nsnc12)Nc1ccc(F)cc1	nt	-3	nt	nt	0%	9%[46.1 µM]
CCOC(=O)c1ccc(-c2c(-c3ccccc3OC)oc3ccccc23)cc1F	nt	-1	-10%	nt	3%	nt
COc1ccc(-c2cc(N)n(S(=O)(=O)c3ccc(F)cc3)n2)cc1OC	1%	-26	10µM*	nt	?	nt
COc1cccc(-c2nnc3n2N=C(c2c(OC)cccc2OC)CS3)c1OC	3%	nt	nt	nt	nt	nt
COc1c(C)cc(Br)cc1C(=O)Nc1cccc(NC(=O)c2ccco2)c1	1%	-15	6.3µM*	?	?	?
COc1cccc(CN(C)C(=O)c2cnn(-c3ncc4c(n3)-c3ccccc3CCC4)c2C)c1	nt	nt	nt	nt	-29%	nt
COc1ccc(CCNC(=O)c2ccc(OCc3c(C)noc3C)c(OC)c2)cc1	nt	?	1%	12%	-22%	?
O=C(NC1CCN(C(=O)NC2CCCCC2)CC1)c1ccco1	1%	-107*	23%	?	0%	29%
CC1=C/C(=N\OS(=O)(=O)c2ccccc2)C(C)=CC1=O	7.9µM*	-100*	?	?	4.5µM*	?
C[C@H]1CC[C@]2(NC1)O[C@H]1C[C@H]3[C@@H]4CC[C@H]5C[C@@H](O[C@@H]6O[C@H](CO)[C@H](O[C@@H]7O[C@H](CO)[C@@H](O)[C@H](O[C@@H]8OC[C@@H](O)[C@H](O)[C@H]8O)[C@H]7O[C@@H]7O[C@H](CO)[C@@H](O)[C@H](O)[C@H]7O)[C@H](O)[C@H]6O)CC[C@]5(C)[C@H]4CC[C@]3(C)[C@H]1[C@@H]2C	nt	nt	nt	nt	25µM*	nt
CON=C1C=C(C)C(=O)C(C)=C1C	nt	7	25%	7%	-8%	25%
CCN(Cc1ccccc1)S(=O)(=O)c1cc(C(=O)NCC2CCCCC2)ccc1OC	-4%	-83*	?	?	-29%	?
COC1OC(COC(=O)c2ccccc2)C(OC(=O)c2ccccc2)C1OC(=O)c1ccccc1 (centres undefined)	2%	-27	-1%	nt	-20%	nt
Cc1cc(C)c(C(=O)/C=C/C=C/c2ccccc2)c(=O)[nH]1	-12%	12	1%	5%	39%	-14%
COc1ccc(Nc2nc(-c3ccccc3)nc3ccccc23)cc1	-19%	?	?	?	-24%	33%[46.1 µM]
